# D1 potentiator – Potentiators of Human D1 Dopamine Receptor: qHTS. D(1A) dopamine receptor (Homo sapiens), P21728. HEK293 TREx D1 cells, calcium flux, dopamine EC20 potentiation. potentiation, % at 10 µM. actives 0.036% (n = 360,000); in the data active means potentiation above about 30%
# Target sequence (P21728 whole entry, looked up): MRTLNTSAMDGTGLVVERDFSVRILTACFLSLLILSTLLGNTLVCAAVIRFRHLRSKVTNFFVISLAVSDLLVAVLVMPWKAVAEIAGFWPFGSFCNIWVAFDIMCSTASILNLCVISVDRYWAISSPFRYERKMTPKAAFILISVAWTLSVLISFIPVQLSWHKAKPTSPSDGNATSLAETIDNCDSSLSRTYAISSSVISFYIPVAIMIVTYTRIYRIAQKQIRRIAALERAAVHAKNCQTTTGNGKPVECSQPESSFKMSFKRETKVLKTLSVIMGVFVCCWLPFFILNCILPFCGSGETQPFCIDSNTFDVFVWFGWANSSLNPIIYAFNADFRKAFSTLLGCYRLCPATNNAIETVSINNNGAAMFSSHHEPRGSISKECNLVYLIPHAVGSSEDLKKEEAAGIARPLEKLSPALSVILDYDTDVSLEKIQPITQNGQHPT
# D1 agonist – Allosteric Agonists of the Human D1 Dopamine Receptor: qHTS; D(1A) dopamine receptor (Homo sapiens), P21728; HEK293 T-REx D1 cells, calcium flux, agonist mode; activation, % at 2 µM; actives 1% (n = 360,000); AID 504660, 2011
#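 Tetracycline-induced HEK293 TREx D1 cells, force-coupled to calcium signalling, were dye-loaded with a no-wash calcium kit. Compound was pin-added after a 10 s baseline. Fluorescence was read kinetically at 1 cycle/s for 180 s, with calcium rises flagged as agonism.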
# D1 antagonist – Antagonist of Human D 1 Dopamine Receptor: qHTS; actives 3.2% (n = 360,000); D(1A) dopamine receptor (Homo sapiens), P21728; activity change, negative = inhibition, % at 10 µM; HEK293 TREx D1 cells, calcium flux, dopamine EC80; active compounds read low; in the data active means activity change below about -30%
#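 Calcium flux readout: force-coupled, inducible Hek293 Trex D1 line, cells induced overnight at 30 C with tetracycline, dye-loaded 30–90 min at RT. Antagonism scored against EC80 dopamine challenge given 180 s after compound.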
# TRHR ag – qHTS for Small Molecule Agonists and Allosteric Enhancers of Human TRH Receptor: Primary Screen for Agonists; Thyrotropin-releasing hormone receptor (Homo sapiens), P34981; TRHR cells, calcium flux fluo-8, FDSS agonist mode; activation, % at 2 µM; actives 0.18% (n = 360,000); AID 493084, 2011
#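 TRHR-expressing cells, plated overnight in medium with 10% serum, were loaded with fluo-8 calcium dye at room temperature. After a 10 s baseline, library compound was pin-added and calcium release was recorded kinetically (ex 480/em 530) as agonist response.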
# TRHR PAM – qHTS for Small Molecule Agonists and Allosteric Enhancers of Human TRH Receptor: Primary Screen for Enhancers. Thyrotropin-releasing hormone receptor (Homo sapiens), P34981. AID 493056, 2011. TRHR cells, fluo-8 calcium fluorescence, EC20 TRH enhancement. enhancement, % at 2 µM. actives 0.66% (n = 360,000); in the data active means enhancement above about 30%
#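 Enhancer read-out: after compound pinning and an initial kinetic agonist-mode read, an EC20 of TRH (10 nM final) was injected and fluo-8 calcium signal (Ex 480/Em 530) followed at 1 s/cycle for 100 cycles in TRHR-expressing cells.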
# Hits are given with their value; n = inactive; x = no result shown. Rows were chosen to be rich in hits. Some 4.7% of all compounds tested hit in one or more screens of this group. Unless noted, no stated cut-off is given here; in the data, active means activation above about 30%; inactive means the rest.
SMILES,D1 potentiator,D1 agonist,D1 antagonist,TRHR ag,TRHR PAM
CCOc1ccc(N(C(C)C(=O)NN=C2CCCCCCC2)S(C)(=O)=O)cc1 (stereo not drawn),n,n,-33.0,n,n
COC(=O)CN1C(CN2CCOCC2)=Nc2ccc(Br)cc2C1c1ccccc1 (stereo not drawn),n,n,-49,n,n
CC1=C/C(=C\C=C(C#N)C#N)N(C)c2ccccc21,n,45.4,-34.5,n,n
CNS(=O)(=O)c1cccc(C(=O)OCC(=O)/C=C2/N(C)c3ccccc3C2(C)C)c1,n,n,-43,n,n
Cc1ccc(C(=O)Nc2ccc(N3CCN(C)CC3)cc2)cc1C,n,n,-31.3,n,n
Fc1cccc(Cl)c1Cn1nnc(-c2ccc3c(c2)OCO3)n1,n,n,n,n,n
COc1cccc(CNC(=O)c2ccc3nc(CCc4ccccc4)oc3c2)c1OC,n,48,-32,n,n
COc1ccc(C(=O)NNC(=O)C(NC(=O)c2ccccc2NC(=O)c2ccco2)C(C)C)cc1 (stereo not drawn),n,n,n,n,n
O=C(Cn1c(=O)n(-c2ccccc2Cl)c(=O)c2sc3ccccc3c21)NC1CCCC1,n,n,n,n,n
CCOCCCNC(=O)C(c1ccc(C)cc1)N(Cc1ccc2c(c1)OCO2)C(=O)c1ccc(NC(C)=O)cc1 (stereo not drawn),n,n,n,n,n
OC(CNC1CCCCC1)COCCOc1ccc(Br)cc1 (stereo not drawn),n,48.1,-30.2,n,n
CCN(CC)CCNC(=O)c1ccc(NC(=O)c2ccc(Cl)c(S(=O)(=O)N3CCCCCC3)c2)cc1,n,n,-47,n,n
COc1ccc(C2NC(C(=O)O)Cc3c2[nH]c2ccccc32)cc1CN1CCN(c2ccc(F)cc2)CC1 (stereo not drawn),n,n,-48,n,n
Cc1cccc(C(C)(C)C)c1OCCOCCN1CCCC1,n,n,n,n,n
Cc1ccc(C(=O)Nc2ccc(N3CCN(C)CC3)cc2)c(Cl)c1,n,n,-33.4,n,n
COc1ccccc1C(=O)NNC(=S)NC(=O)c1cc(OC)c(OC)c(OC)c1,n,n,n,n,n
Cc1cc(Cl)c(OCCCNCc2ccccc2)c(Br)c1,n,32,n,n,n
COc1ccc(C(=O)OCC(=O)Nc2ccc(Cl)c(C(F)(F)F)c2)c(OC)c1OC,n,n,n,n,n
Cc1ccc(S(=O)(=O)c2cc3c(=O)n4cccc(C)c4nc3n(Cc3ccco3)c2=N)cc1C,n,n,n,n,n
Cc1ccc(C)c(S(=O)(=O)NCc2ccncc2)c1,n,n,-43,n,n
COC(=O)c1ccccc1NS(=O)(=O)c1ccc(NC(C)=O)cc1,n,n,n,n,n
Cc1ccccc1NS(=O)(=O)c1cccc2nonc12,n,n,n,n,n
CCOc1cc(CNCc2cccs2)ccc1OCC(=O)NC(C)(C)C,n,n,n,n,n
CCOc1ccc(NC(=O)C(CC)n2c(=O)c(-c3ccccc3NC(C)=O)nc3ccccc32)cc1 (stereo not drawn),n,n,n,n,n
CC(=O)c1ccc(S(=O)(=O)NC2CC(=O)N(c3ccc(C)c(C)c3)C2)cc1 (stereo not drawn),n,n,-30.9,n,n
SMILES,D1 potentiator,D1 agonist,D1 antagonist,TRHR ag,TRHR PAM
O=C(Nc1ccc(-c2nc3cc(Cl)ccc3c(=O)o2)cc1)c1ccco1,n,n,-31.9,n,n
CC1CCN(S(=O)(=O)c2ccc3c(c2)CCN3C(=O)Nc2ccc(Br)cc2)CC1,n,n,n,n,n
CCN1CN=C(NS(=O)(=O)c2ccc(C)cc2)NC1,n,34.3,x,n,n
O=c1cc(N2CCCC2)c2ccccc2o1,n,n,n,n,35
Cc1onc(-c2c(Cl)cccc2Cl)c1C(=O)N1CCOCC1,n,n,n,n,n
O=C(Nc1c[nH]c2c(Cl)cccc2c1=O)N1CCN(c2ccccn2)CC1,n,n,n,n,31.5
NC(=O)c1ccc(N2CCN(c3ccccc3F)CC2)c([N+](=O)[O-])c1,n,n,n,n,n
Cc1cc(C(=O)N2CCCC(N3CCN(c4cccc(C(F)(F)F)c4)CC3)C2)n[nH]1 (stereo not drawn),n,n,-49.7,n,n
COc1ccc(NC(=O)CSc2ncnc3c2nnn3-c2ccc(F)cc2)c(OC)c1,n,n,-34,n,n
Cc1c(CCNC(=O)C(C)(C)C)sc2nc(-c3ccc(F)cc3)nn12,n,n,x,n,n
CC(C)(C)OC(=O)N1CCC(c2c(C(=O)NCCN3CCOCC3)cnn2-c2cccc(F)c2)CC1,n,n,n,n,n
CC(=O)c1ccc(NC(=O)C2(c3ccccc3)CC2(Cl)Cl)cc1 (stereo not drawn),n,37.6,n,n,n
COC(=O)c1cc(S(=O)(=O)NCCN2CCN(c3ccccc3F)CC2)c[nH]1,n,n,-43,n,n
CCOC(=O)c1sc(NC(=O)c2cccc(S(=O)(=O)N3CCc4ccccc43)c2)c(C#N)c1C,n,n,-32,n,n
COc1ccc(NC(=O)CCn2nc(-c3ccccc3OC)c3c(C)cc(C)nc32)cc1,n,n,n,n,n
CCc1c(C)sc2c1CCN(C(=O)Nc1cc(C)ccc1OC)C2c1ccc(F)cc1 (stereo not drawn),n,n,n,n,n
CC(=O)c1ccc(NC(=S)N2CCC(Cc3ccccc3)CC2)cc1,n,n,-35.3,n,n
Cc1[nH]c2ccccc2c1/C=N/NC(=O)c1cc(-c2cccs2)[nH]n1,n,n,-31,n,n
CCn1c(SCC(=O)c2[nH]c(C)c(C(C)=O)c2C)nnc1-c1ccccc1,n,n,-35,n,n
COCC(=O)Nc1nnc(-c2ccc(C(C)(C)C)cc2)s1,n,34,n,n,n
COc1ccc(N(CC(=O)Nc2c(C)n(C)n(-c3ccccc3)c2=O)S(=O)(=O)c2ccc(F)cc2)cc1,n,n,n,n,n
Cc1ccc(CSCCNC(=O)c2cccc([N+](=O)[O-])c2)cc1,n,n,-43.0,n,n
COc1ccc(-c2n(CC(=O)OC3CC(C)CCC3C(C)C)c3ccccc3[n+]2C)cc1 (stereo not drawn),n,n,n,n,n
Cc1ccc(C(=O)NCC(c2cccs2)S(=O)(=O)c2cccs2)cc1C (stereo not drawn),n,n,x,n,n
COc1ccc(NC(=O)CSc2ncccc2C(=O)OC(C)C)cc1OC,n,n,-37,n,n
CC(OC(=O)C(C)Oc1ccccc1)C(=O)Nc1ccc(S(=O)(=O)N2CCCCC2)cc1 (stereo not drawn),x,n,n,n,n
O=c1[nH]c2ccc(NCc3ccc(-c4ccccc4F)o3)cc2[nH]1,n,n,n,n,n
